This is part of a sample that, as a whole, favours compounds with a hit. Of some 83,000 tested, about 20% had one in any assay.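 Assay: single dose, 48 h. Readout: percent growth (0 = no net growth; negative = cell death). Active: <10.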 Values without a mark were called inactive. Active and inactive are the calls of the source.

Test systems include MOLT-4 leukemia; SR leukemia; RPMI-8226 leukemia; OVCAR-8 ovarian; OVCAR-5 ovarian; OVCAR-4 ovarian; SK-OV-3 ovarian; IGROV1 ovarian; OVCAR-3 ovarian; HS 578T breast; NCI/ADR-RES ovarian; T-47D breast; BT-549 breast; MDA-MB-435 melanoma; SW-620 colon; MCF7 breast; HCT-116 colon; HCC-2998 colon; KM12 colon.
Common to all, as to assay: NCI-60 one-dose screen, 48 h (100 = growth as untreated, 0 = no growth, -100 = all killed)
Settings in all cases: 10 µM unless noted

As for `COc1cc(/C=C/[N+](=O)[O-])c([N+](=O)[O-])cc1OC`, the growth with MOLT-4 leukemia is 7.83% (active); in the assay with SR leukemia it was 12.6%; with RPMI-8226 leukemia it was 4.37% (active); in the assay on OVCAR-8 ovarian, 17%; in the assay with OVCAR-5 ovarian it was -3.45% (active); in the assay on OVCAR-4 ovarian, 6.43% (active). Further, the growth is 103% with SK-OV-3 ovarian; -15.6% (active) in the assay on IGROV1 ovarian; -91.7% (active) with OVCAR-3 ovarian; 11.8% with HS 578T breast; 13.5% with NCI/ADR-RES ovarian; 16.5% with T-47D breast. For the same compound, the growth was 87.3% with BT-549 breast; 14% in the assay with MDA-MB-435 melanoma; -57.3% (active) in the assay on SW-620 colon; 8.83% (active) in the assay on MCF7 breast; -62.4% (active) in the assay on HCT-116 colon; 86.3% in the assay with HCC-2998 colon. Also, the growth with KM12 colon was 18.5%.

As to `Nc1nnnc2nc[nH]c12`, the growth in the assay with MOLT-4 leukemia was 8.9% (active); in the assay on SR leukemia it was 5.26% (active); in the assay on RPMI-8226 leukemia, -11.4% (active); in the assay on OVCAR-8 ovarian, 11.5%; in the assay on OVCAR-5 ovarian, -3.28% (active); in the assay with OVCAR-4 ovarian it was 27.4%. In addition, the growth in the assay on SK-OV-3 ovarian was -1.85% (active); in the assay with IGROV1 ovarian, 8.3% (active); with OVCAR-3 ovarian, 27.6%; with HS 578T breast, 8.71% (active); with NCI/ADR-RES ovarian it was 0.552% (active); in the assay with T-47D breast, -26.6% (active). Also, the growth was 43.8% in the assay with BT-549 breast; -11.8% (active) in the assay on MDA-MB-435 melanoma; 11% in the assay on SW-620 colon; 15.3% with MCF7 breast; -11.8% (active) in the assay on HCT-116 colon; 17.1% with HCC-2998 colon. The growth with KM12 colon was 25.6%.

Take `CCCCCCCCCCCCCCCCCC1OC[C@H](COC(=O)O[C@@H](C(=O)O[C@H]2C[C@@]3(O)[C@@H](OC(=O)c4ccccc4)[C@@H]4[C@]5(OC(C)=O)CO[C@@H]5C[C@H](O)[C@@]4(C)C(=O)[C@H](OC(C)=O)C(=C2C)C3(C)C)[C@@H](NC(=O)c2ccccc2)c2ccccc2)O1` (some centres not stated): the growth was 55.1% in the assay on MOLT-4 leukemia; 44.9% with SR leukemia; 17.5% in the assay with RPMI-8226 leukemia; 61.5% in the assay with OVCAR-8 ovarian; 41.5% in the assay on OVCAR-5 ovarian; 75.5% in the assay with OVCAR-4 ovarian. The growth is 62.8% in the assay on SK-OV-3 ovarian; 42.9% in the assay on IGROV1 ovarian; 31.9% with OVCAR-3 ovarian; 60.7% in the assay on HS 578T breast; 103% in the assay on NCI/ADR-RES ovarian; 50.4% in the assay with T-47D breast. Moreover, the growth was 53.8% in the assay with BT-549 breast; -29.7% (active) in the assay on MDA-MB-435 melanoma; 46.9% in the assay with SW-620 colon; 25.9% with MCF7 breast; 17.8% in the assay with HCT-116 colon; 54.1% with HCC-2998 colon. For the same compound, the growth in the assay on KM12 colon was 26.4%.

In the case of `CC[S][Hg][Cl]`, the growth is 109% in the assay on MOLT-4 leukemia; 98.1% in the assay on SR leukemia; 114% with RPMI-8226 leukemia; 102% in the assay with OVCAR-8 ovarian; 116% in the assay with OVCAR-5 ovarian; 122% in the assay on OVCAR-4 ovarian. The growth in the assay on SK-OV-3 ovarian was 110%; in the assay with IGROV1 ovarian, 112%; with OVCAR-3 ovarian it was 109%; with HS 578T breast, 106%; in the assay on NCI/ADR-RES ovarian it was 106%; in the assay on T-47D breast, 122%. For the same compound, the growth in the assay with BT-549 breast is 111%; in the assay with MDA-MB-435 melanoma, 98.7%; with SW-620 colon, 106%; in the assay on MCF7 breast it was 93.3%; in the assay with HCT-116 colon, 106%; in the assay on HCC-2998 colon it was 111%. Also, the growth in the assay on KM12 colon was 107%.

On to `COc1ccc2c(c1)c(-c1nc(-c3cn(C)c4ncccc34)cs1)cn2CCCCN1CCCCC1`, for which the growth is -65% (active) in the assay on MOLT-4 leukemia; -54.3% (active) in the assay on SR leukemia; -42% (active) in the assay with RPMI-8226 leukemia; -65.2% (active) in the assay with OVCAR-8 ovarian; -69.2% (active) in the assay on OVCAR-5 ovarian; -6.02% (active) in the assay with OVCAR-4 ovarian. Further, the growth is 38.5% in the assay with SK-OV-3 ovarian; -62.5% (active) in the assay on IGROV1 ovarian; -78.4% (active) in the assay on OVCAR-3 ovarian; 58.3% in the assay on HS 578T breast; 5.12% (active) in the assay with NCI/ADR-RES ovarian; 61% in the assay with T-47D breast. In addition, the growth with BT-549 breast is 85.1%; with MDA-MB-435 melanoma it was -88.9% (active); in the assay with SW-620 colon, -64.3% (active); with MCF7 breast it was -76.5% (active); in the assay on HCT-116 colon it was -93% (active); in the assay on HCC-2998 colon, 95.3%. Further, the growth with KM12 colon is -68.7% (active).

On to `CC[C@H](C)[C@H](NC(=O)[C@H]1CCCCN1C)C(=O)N(C)[C@H](C[C@@H](OC(C)=O)c1nc(C(=O)N[C@@H](Cc2ccccc2)C[C@H](C)C(=O)OC)cs1)C(C)C`, for which the growth with MOLT-4 leukemia is 4.63% (active); with SR leukemia, -7.13% (active); in the assay with RPMI-8226 leukemia, 27.5%; in the assay on OVCAR-8 ovarian it was 16.4%; in the assay on OVCAR-5 ovarian it was 58.1%; in the assay on OVCAR-4 ovarian, 51.5%. Also, the growth in the assay on SK-OV-3 ovarian was 41%; in the assay on IGROV1 ovarian, 25.9%; in the assay with OVCAR-3 ovarian, -0.916% (active); in the assay with HS 578T breast it was 33.8%; with NCI/ADR-RES ovarian, -4.28% (active); in the assay with T-47D breast, 81%. In addition, the growth with BT-549 breast is -35.7% (active); with MDA-MB-435 melanoma, -35.3% (active); in the assay on SW-620 colon, 45.4%; in the assay on MCF7 breast it was 12.9%; with HCT-116 colon, 4.25% (active); with HCC-2998 colon it was 10.8%. The growth in the assay with KM12 colon was 2.43% (active).

For `COc1cc(C=Nc2cccc(C(=O)O)c2)ccc1N(CCCl)CCCl`, the growth in the assay on MOLT-4 leukemia was 97.9%; with SR leukemia, 91.9%; with RPMI-8226 leukemia, 100%; with OVCAR-8 ovarian, 95.2%; in the assay on OVCAR-5 ovarian, 110%; in the assay with OVCAR-4 ovarian it was 114%. For the same compound, the growth was 110% in the assay with SK-OV-3 ovarian; 97% in the assay on IGROV1 ovarian; 105% in the assay on OVCAR-3 ovarian; 92.8% with HS 578T breast; 103% with NCI/ADR-RES ovarian; 96.3% in the assay on T-47D breast. The growth was 103% in the assay on BT-549 breast; 91.5% in the assay on MDA-MB-435 melanoma; 90.4% in the assay with SW-620 colon; 95.2% in the assay on MCF7 breast; 104% in the assay on HCT-116 colon; 74.4% with HCC-2998 colon. Besides, in the assay with KM12 colon, the growth was 57.3%.

Consider `COC(=O)CC[C@H](Cc1ccccc1)NC(=O)c1csc([C@@H](C[C@H](C(C)C)N(C)C(=O)[C@@H](NC(=O)[C@H]2CCCCN2C)C(C)C)OC(C)=O)n1`, for which the growth is 9.45% (active) in the assay with MOLT-4 leukemia; 13.9% with SR leukemia; 37.3% with RPMI-8226 leukemia; 28.1% in the assay on OVCAR-8 ovarian; 76.2% in the assay on OVCAR-5 ovarian; 52.3% in the assay with OVCAR-4 ovarian. Moreover, the growth in the assay with SK-OV-3 ovarian is 35.4%; in the assay on IGROV1 ovarian, 15.3%; in the assay on OVCAR-3 ovarian, -3.19% (active); with HS 578T breast it was 38.2%; in the assay on NCI/ADR-RES ovarian, 30.4%; in the assay on T-47D breast, 77.8%. Further, the growth was -22.4% (active) with BT-549 breast; 1.58% (active) with MDA-MB-435 melanoma; 35.8% in the assay on SW-620 colon; 17.1% in the assay on MCF7 breast; 20.8% in the assay with HCT-116 colon; 42.4% in the assay on HCC-2998 colon. Further, the growth in the assay on KM12 colon is 24.8%.

The values above are taken from PubChem BioAssay (NCI).
